From PubChem BioAssay come the findings set out here.

Activity calls are given as the source filed them. Unless noted, no rule for the calls is given here.

Experiment [1] in a line: compounds binding Alexa647 anti-His antibody – biochemical, small-molecule microarray, 635 nm fluorescence, artefact control for SMM control protein annotation, primary screen (AID 1128).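 Also: score merges feature fluorescence with signal-to-noise for each printed compound spot.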 Conditions: higher = more signal.
Experiment [2] concerns Human papillomavirus type 1a E7 protein (residues 1-88). In words: HPV1a E7 small-molecule binders, primary screen, biochemical, small-molecule microarray, residues 1-88, 635 nm (AID 1129). Conditions: small-molecule microarray binding, fluorescence 635 nm; higher = more signal.
Experiment [3] deals with Focal adhesion kinase 1 (Homo sapiens) (UniProt Q05397). In words: PTK2 protein binding on printed compound slides – biochemical, small-molecule microarray, 635/667 nm fluorescence, BSA, DTT, primary screen (AID 1130).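 Also: composite of spot emission at 667 nm and signal to noise over triplicate slides.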 Conditions: 635 nm fluorescence, higher = more signal.
Experiment [4] has as its system Fibrinogen (Alexa647-labelled). In words: Alexa647-fibrinogen binding to printed small molecules – biochemical, small-molecule microarray, 635/667 nm fluorescence, artefact control for SMM control-protein annotation, profiling panel (AID 1131).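 Also: z-score merges 667 nm fluorescence with per-spot signal-to-noise over triplicate slides.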 Conditions: fibrinogen-A647 binding fluorescence, higher = more signal.
Experiment [5] addresses Follistatin (Homo sapiens) (UniProt P19883). The experiment can be described thus: FST protein binding to printed compounds – biochemical, small-molecule microarray, 635/667 nm fluorescence, primary screen (AID 1132). The conditions noted are these: 635 nm fluorescence, higher = more signal.
Experiment [6] deals with Fibroblast growth factor 2 (Homo sapiens) (UniProt P09038). In words: basic fibroblast growth factor binding to printed compounds – biochemical, small-molecule microarray, 635/667 nm fluorescence, primary screen (AID 1133). The conditions noted are these: FGF2, fluorescence 635/667, higher = more signal.
Experiment [7] is described as follows: JC-1 mitochondrial potential readout, lung cancer cells – cell-based, A549, JC-1 fluorescence, basal, 24 h, 100 nL, profiling panel (AID 1138).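 Also: A549 lung adenocarcinoma cells under basal conditions with no added stimulus; test concentration not given here.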 The conditions noted are these: higher = more signal.
A further experiment has as its system Lefty1. The experiment can be described thus: Lefty1 protein binding to printed compounds – biochemical, small-molecule microarray, 635/667 nm fluorescence, primary screen (AID 1139). Conditions: fluorescence 635/667, higher = more signal.
For experiment [8], the system named is wheat germ agglutinin (Triticum aestivum), Alexa647-labelled. In words: Alexa647-WGA lectin binding to printed small molecules – biochemical, small-molecule microarray, 635/667 nm fluorescence, artefact control for SMM control-protein annotation, profiling panel (AID 1140).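 Also: score merges 667 nm feature emission with signal to noise over triplicate slides.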 The conditions noted are these: WGA-A647 binding, 635 nm fluorescence, higher = more signal.

For experiment [9], the target named is Luciferin 4-monooxygenase (Photinus pyralis) (UniProt P08659). The experiment can be described thus: inhibition of purified Photinus pyralis luciferase – biochemical, luminescence, purified enzyme, 2006 set, primary screen (AID 1141).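 Also: cell-free assay with purified firefly luciferase at 100 ng per well in PBS; test concentration not given here.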 The conditions noted are these: purified firefly luciferase, SteadyGlo luminescence, 30 min; higher = more signal, called active from +8 up or from −8 down.

Experiment [10] relates to Wnt5a (protein binding on small-molecule microarray). In words: small molecules binding Wnt5a protein – biophysical, small-molecule microarray, 635/667 nm fluorescence, primary screen (AID 1142).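 Also: fluorescence read at 667 nm with signal to noise per printed feature.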 Conditions: 635 nm fluorescence, higher = more signal.
Experiment [11] in a line: ATP-based viability of Huh7 replicon cells – cell-based, CellTiter-Glo luminescence, basal, 48 h, cytotoxicity control for HCV replication inhibitor project, primary screen (AID 1143).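 Also: Huh7 hepatoma cells carrying a hepatitis C replication reporter with no stimulus; test concentration not given here.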 The conditions noted are these: higher = more signal, called active from +8 up or from −8 down.
A short description of experiment [12]: Pseudomonas biofilm growth suppression – PAO1 strain, BacTiter-Glo luminescence, LB-PBS, primary screen (AID 1144). Conditions: P. aeruginosa PAO1 biofilm, 12 h, higher = more signal.
A short description of experiment [13]: basal CRE-LacZ reporter activity in PC12 – cell-based, unstimulated, primary screen (AID 1145). The conditions noted are these: no forskolin, luminescence, 4.5 h, higher = more signal, called active from +8 up or from −8 down.
The nature of experiment [14]: forskolin-driven CRE-LacZ activity in PC12 – cell-based, CRE-LacZ reporter, forskolin-stimulated, primary screen (AID 1146).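 Also: PC12 cells with 6xCRE LacZ reporter stimulated by forskolin 10 µM; beta-galactosidase reporter signal reflecting CREB driven transcription.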 Conditions: luminescence, 4.5 h, higher = more signal, called active from +8 up or from −8 down.
In experiment [15] the target is Streptavidin (Streptomyces avidinii) (UniProt P22629). In words: compounds binding control protein streptavidin – biophysical, small-molecule microarray, 635/667 nm fluorescence, artefact control for SMM compound annotation, primary screen (AID 1147).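 Also: signal reflects streptavidin binding to arrayed compounds as a control protein.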 The conditions noted are these: higher = more signal.
A short description of experiment [16]: probe aInhba binding on compound microarray – biochemical, small-molecule microarray, 635/667 nm fluorescence, primary screen (AID 1148).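 Also: score merges 667nm spot fluorescence with signal-to-noise for antibody binding to printed compounds.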 The conditions noted are these: higher = more signal.
For experiment [17], the target named is Torsin-1A (Homo sapiens) (UniProt O14656). The experiment can be described thus: TOR1A wild-type binding on microarray – cell lysate, small-molecule microarray, lysate, 635/667 nm, primary screen (AID 1149). Conditions: COS7 hTOR1A-WT lysate, 635 nm fluorescence, higher = more signal.
For experiment [18] the target is unchanged. The experiment can be described thus: torsin A mutant lysate binding on microarrays – cell lysate, small-molecule microarray, COS7 lysate, 635/667 nm fluorescence, primary screen (AID 1150).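 Also: score pools 667 nm emission and signal to noise measuring lysate protein binding.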 Conditions: COS7 hTOR1A mutant lysate, 635 nm fluorescence, higher = more signal.
In experiment [19] the test system is Sonic hedgehog protein (Shh). The experiment can be described thus: Sonic hedgehog microarray binding compounds – biochemical, small-molecule microarray, 635/667 nm fluorescence, primary screen (AID 1151).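 Also: Shh protein binding to compounds spotted on small-molecule microarray slides; score combines spot fluorescence intensity with signal-to-noise across triplicate slides.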 Conditions: 635 nm fluorescence, higher = more signal.

Chain of Fibroblast growth factor 2 (Homo sapiens) (P09038 whole entry, looked up): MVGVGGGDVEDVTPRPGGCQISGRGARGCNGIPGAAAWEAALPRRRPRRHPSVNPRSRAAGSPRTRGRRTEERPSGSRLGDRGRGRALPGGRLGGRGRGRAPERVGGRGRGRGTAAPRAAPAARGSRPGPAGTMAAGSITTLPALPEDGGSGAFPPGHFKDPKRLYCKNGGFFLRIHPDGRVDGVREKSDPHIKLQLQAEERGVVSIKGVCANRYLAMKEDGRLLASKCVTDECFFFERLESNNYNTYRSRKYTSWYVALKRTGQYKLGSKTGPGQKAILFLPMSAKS
Chain of Streptavidin (Streptomyces avidinii) (P22629 whole entry, looked up): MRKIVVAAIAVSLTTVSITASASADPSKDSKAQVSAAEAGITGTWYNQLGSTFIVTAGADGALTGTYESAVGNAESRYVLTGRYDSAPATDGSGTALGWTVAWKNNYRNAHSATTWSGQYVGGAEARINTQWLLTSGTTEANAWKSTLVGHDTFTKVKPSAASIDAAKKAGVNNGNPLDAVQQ
Chain of Focal adhesion kinase 1 (Homo sapiens) (Q05397 whole entry, looked up): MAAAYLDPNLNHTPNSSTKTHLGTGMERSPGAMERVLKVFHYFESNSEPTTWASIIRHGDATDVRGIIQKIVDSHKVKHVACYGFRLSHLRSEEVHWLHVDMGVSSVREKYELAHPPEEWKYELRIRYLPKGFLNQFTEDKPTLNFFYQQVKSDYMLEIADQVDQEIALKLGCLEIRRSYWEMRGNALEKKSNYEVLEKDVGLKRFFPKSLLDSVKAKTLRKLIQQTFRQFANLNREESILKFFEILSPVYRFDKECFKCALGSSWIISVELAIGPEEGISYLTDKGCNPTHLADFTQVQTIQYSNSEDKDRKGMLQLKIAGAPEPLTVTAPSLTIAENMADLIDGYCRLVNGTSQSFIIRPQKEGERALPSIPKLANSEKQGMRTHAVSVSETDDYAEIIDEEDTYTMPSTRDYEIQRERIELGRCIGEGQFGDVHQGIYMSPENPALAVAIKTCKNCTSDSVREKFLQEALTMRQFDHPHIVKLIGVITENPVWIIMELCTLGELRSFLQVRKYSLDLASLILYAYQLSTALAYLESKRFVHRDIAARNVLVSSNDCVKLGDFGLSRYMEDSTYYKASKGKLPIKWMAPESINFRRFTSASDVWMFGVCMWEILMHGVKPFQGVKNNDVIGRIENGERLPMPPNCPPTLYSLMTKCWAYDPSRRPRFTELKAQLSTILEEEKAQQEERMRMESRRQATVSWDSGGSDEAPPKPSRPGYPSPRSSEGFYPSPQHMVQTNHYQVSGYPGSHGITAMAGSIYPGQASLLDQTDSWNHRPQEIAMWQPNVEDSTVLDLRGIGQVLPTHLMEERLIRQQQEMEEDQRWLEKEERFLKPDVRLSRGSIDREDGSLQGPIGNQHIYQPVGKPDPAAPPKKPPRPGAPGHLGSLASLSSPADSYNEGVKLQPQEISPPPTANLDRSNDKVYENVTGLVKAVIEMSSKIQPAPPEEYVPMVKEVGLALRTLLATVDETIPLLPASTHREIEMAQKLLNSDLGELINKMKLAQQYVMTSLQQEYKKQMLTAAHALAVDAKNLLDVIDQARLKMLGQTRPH
Chain of Luciferin 4-monooxygenase (Photinus pyralis) (P08659 whole entry, looked up): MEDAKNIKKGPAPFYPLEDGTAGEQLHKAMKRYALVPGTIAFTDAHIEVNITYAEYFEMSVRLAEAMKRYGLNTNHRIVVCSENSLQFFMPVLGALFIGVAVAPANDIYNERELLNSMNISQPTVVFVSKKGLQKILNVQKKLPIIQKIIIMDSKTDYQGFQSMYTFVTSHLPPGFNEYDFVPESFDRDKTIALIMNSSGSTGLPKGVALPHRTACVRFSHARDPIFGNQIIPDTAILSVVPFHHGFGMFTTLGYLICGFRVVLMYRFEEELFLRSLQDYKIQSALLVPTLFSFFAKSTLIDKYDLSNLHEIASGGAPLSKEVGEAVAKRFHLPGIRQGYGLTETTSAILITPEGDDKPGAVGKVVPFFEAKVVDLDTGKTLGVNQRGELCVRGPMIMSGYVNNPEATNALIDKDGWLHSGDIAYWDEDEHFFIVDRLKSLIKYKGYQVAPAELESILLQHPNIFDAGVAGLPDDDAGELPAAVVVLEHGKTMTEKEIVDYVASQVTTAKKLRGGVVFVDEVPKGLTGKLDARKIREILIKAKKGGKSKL
Chain of Follistatin (Homo sapiens) (P19883 whole entry, looked up): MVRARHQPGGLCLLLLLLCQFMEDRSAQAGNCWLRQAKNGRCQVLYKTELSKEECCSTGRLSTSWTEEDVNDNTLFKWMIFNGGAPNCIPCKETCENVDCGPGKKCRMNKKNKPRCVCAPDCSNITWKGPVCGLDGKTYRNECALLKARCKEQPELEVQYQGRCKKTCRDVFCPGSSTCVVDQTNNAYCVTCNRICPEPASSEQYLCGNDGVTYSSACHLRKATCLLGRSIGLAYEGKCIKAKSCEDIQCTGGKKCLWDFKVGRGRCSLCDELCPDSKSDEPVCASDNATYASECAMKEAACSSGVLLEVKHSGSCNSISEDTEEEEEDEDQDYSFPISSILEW
Chain of Torsin-1A (Homo sapiens) (O14656 whole entry, looked up): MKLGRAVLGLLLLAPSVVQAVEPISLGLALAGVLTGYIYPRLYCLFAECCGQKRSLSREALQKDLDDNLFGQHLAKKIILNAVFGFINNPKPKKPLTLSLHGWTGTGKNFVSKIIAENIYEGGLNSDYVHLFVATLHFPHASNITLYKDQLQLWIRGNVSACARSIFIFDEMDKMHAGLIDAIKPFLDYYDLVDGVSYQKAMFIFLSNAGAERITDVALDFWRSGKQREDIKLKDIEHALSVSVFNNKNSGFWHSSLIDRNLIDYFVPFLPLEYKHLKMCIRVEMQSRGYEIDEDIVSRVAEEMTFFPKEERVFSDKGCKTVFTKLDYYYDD

In the case of `CC(C)CON=C1C[C@@H](O)[C@@H](O)[C@@H]2[C@@H]3C(=O)N(Cc4ccc5c(c4)OCO5)C(=O)[C@@H]3CC[C@H]12`, the composite z-score in [1] is 0.193; in experiment [2], 0.689; in experiment [3], 0.0874; in experiment [4], 0.237; in [5] it was 0.707; in experiment [6], 0.914. Besides, the composite z-score was 0.831 with Lefty1; -0.0178 in experiment [8]; 0.365 in [10]; 1.23 in [15]; -0.0589 in [16]; 0.217 with Torsin-1A (Homo sapiens) [17]. In addition, the composite z-score with Torsin-1A (Homo sapiens) [18] came to 0.739; in [19] it was 1.45. Moreover, the z-score was -0.72 in experiment [7]; 1.26 (inactive) in experiment [9]; -0.365 (inactive) in experiment [11]; 1.01 (inactive) in experiment [12]; 0.242 (inactive) in [13]; 0.201 (inactive) in [14].

With `CCCNC(=O)OC[C@H]1O[C@H](c2ccccc2)C=C[C@@H]1Oc1ccc(OC)cc1`, the composite z-score is 0.98 in [1]; 0.0455 in experiment [2]; -0.0038 in [3]; 0.25 in experiment [4]; -0.143 in experiment [5]; -0.179 in [6]. Besides, the composite z-score in the experiment on Lefty1 was 0.212; in [8] it was -0.114; in experiment [10] it was -0.0663; in experiment [15], 1.48; in [16] it was -0.0719; with Torsin-1A (Homo sapiens) [17] it was -0.131. Also, the composite z-score came to 0.144 with Torsin-1A (Homo sapiens) [18] and 0.0199 in experiment [19]. In addition, the z-score is -0.388 in [7]; -0.533 (inactive) in [9]; -0.234 (inactive) in experiment [11]; 0.404 (inactive) in [12]; 0.735 (inactive) in [13]; -0.353 (inactive) in experiment [14].

As for `COc1ccc(O[C@H]2C=C[C@@H](c3ccccc3)O[C@@H]2COC(=O)CCC(C)=NOC[C@@H](O)[C@H]2O[C@@H]3OC(C)(C)O[C@@H]3[C@H]2O)cc1`, the composite z-score stood at 0.977 in [1]; 0.835 in [2]; 0.179 in experiment [3]; 0.536 in experiment [4]; 0.697 in experiment [5]; 0.439 in experiment [6]. Also, the composite z-score in the experiment on Lefty1 was 0.334; in [8] it was -0.13; in experiment [10] it was 0.383; in experiment [15] it was 1.15; in [16], -0.0963; with Torsin-1A (Homo sapiens) [17] it was 0.624. The composite z-score was 0.891 in the experiment with Torsin-1A (Homo sapiens) [18] and 1.14 in [19]. Besides, the z-score in [7] is -0.206; in [9], 0.302 (inactive); in [11], -0.119 (inactive); in experiment [12], -0.108 (inactive); in [13], -1.14 (inactive); in [14], -0.866 (inactive).

Take `CC(C)CON=C1[C@H]2CCn3c(=O)n(Cc4cc5c(cc4Cl)OCO5)c(=O)n3[C@H]2[C@H](O)[C@@H]2O[C@H]12`: the composite z-score in [1] amounted to 0.158; in experiment [2], 0.489; in experiment [3], 0.217; in [4], 0.172; in experiment [5], 0.768; in experiment [6], 0.42. Besides, the composite z-score with Lefty1 is 0.452; in experiment [8] it was -0.121; in experiment [10] it was 0.26; in [15], 1.49; in [16], -0.0332; with Torsin-1A (Homo sapiens) [17], 1.39. Further, the figures for the composite z-score (in the experiment with Torsin-1A (Homo sapiens) [18]; in [19]) were 0.49 and 0.504, respectively. For the same molecule, the z-score in experiment [7] was -0.937; in experiment [9], 0.748 (inactive); in experiment [11] it was -2.89 (inactive); in [12] it was 0.376 (inactive); in experiment [13], 1.87 (inactive); in experiment [14], 0.819 (inactive).

As for `COC(=O)[C@@H]1CC[C@H](C)[C@@H](c2ccc(C)cc2)N1C(=O)c1ccc(C=NO[C@H](C)c2cn([C@H](CO)Cc3ccccc3)nn2)cc1`, the composite z-score in [1] was 0.762; in experiment [2], 1.04; in experiment [3] it was 0.926; in experiment [4], -0.466; in experiment [5] it was 0.738; in experiment [6], 0.377. Further, the composite z-score in the experiment with Lefty1 worked out at 0.957; in [8], 0.295; in experiment [10], 0.247; in [15] it was 0.0407; in experiment [16] it was 0.288; with Torsin-1A (Homo sapiens) [17] it was 0.278. For the same molecule, the composite z-score with Torsin-1A (Homo sapiens) [18] amounted to 0.277; in [19] it was 0.682. The z-score in experiment [7] is -0.406; in experiment [9] it was 0.184 (inactive); in experiment [11], -0.63 (inactive); in [12] it was 0.0292 (inactive); in [13], 8.24 (active); in experiment [14] it was 0.371 (inactive).
